How the values were obtained:
Test in all cases: protein-binding microarray (PBM); PBM: ~300 nM protein, 6 mM HEPES pH 7.8, 80 mM KCl, 0.5 mM EDTA, 0.5 mM EGTA, 6% glycerol, 35 ng/ul poly-dIdC, 1% milk, 1 h, room temperature; Ap Aiptasia and Nv Nematostella (sea anemones) / Co Capsaspora / Aq Amphimedon (sponge) / Dm Drosophila / Hu human; RHD is the Rel homology domain; high values mean tight binding
Details in all cases: dsDNA, one strand shown
GST-Ap-NF-kB RHD = target: T1, GST-Ap-NF-kB RHD (Exaiptasia pallida (Aiptasia), UniProt A0A913YAJ5 2-422)
T1 sequence: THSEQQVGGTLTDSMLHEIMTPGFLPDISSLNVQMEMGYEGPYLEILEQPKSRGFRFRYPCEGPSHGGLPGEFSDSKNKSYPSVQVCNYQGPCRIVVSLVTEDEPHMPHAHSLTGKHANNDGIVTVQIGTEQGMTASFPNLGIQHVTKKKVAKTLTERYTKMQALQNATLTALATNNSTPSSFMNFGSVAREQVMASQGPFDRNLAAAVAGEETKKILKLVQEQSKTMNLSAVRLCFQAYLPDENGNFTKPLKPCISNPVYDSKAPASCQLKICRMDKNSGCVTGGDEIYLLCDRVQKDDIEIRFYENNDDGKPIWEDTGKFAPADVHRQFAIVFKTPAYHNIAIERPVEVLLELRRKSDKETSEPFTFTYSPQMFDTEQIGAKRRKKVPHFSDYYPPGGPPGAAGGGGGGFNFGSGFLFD

[1] = target: T2, GST-Nv-NF-kB (Cys allele) (Nematostella vectensis, UniProt E5G601 2-411)
T2 sequence: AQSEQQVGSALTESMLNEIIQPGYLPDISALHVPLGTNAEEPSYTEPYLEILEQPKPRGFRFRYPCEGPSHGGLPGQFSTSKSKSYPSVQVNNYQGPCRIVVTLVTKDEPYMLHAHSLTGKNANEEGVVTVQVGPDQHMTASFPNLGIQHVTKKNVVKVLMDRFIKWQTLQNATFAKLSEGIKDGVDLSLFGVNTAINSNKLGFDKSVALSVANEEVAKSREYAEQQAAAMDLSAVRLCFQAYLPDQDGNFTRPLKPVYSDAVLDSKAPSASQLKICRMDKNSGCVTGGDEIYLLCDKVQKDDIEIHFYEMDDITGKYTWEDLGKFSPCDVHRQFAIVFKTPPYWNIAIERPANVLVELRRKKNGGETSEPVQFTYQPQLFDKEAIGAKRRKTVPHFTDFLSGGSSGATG

GST-Co-NF-kB = target: T3, GST-Co-NF-kB (Capsaspora owczarzaki, UniProt F1ARL5 200-546)
T3 sequence: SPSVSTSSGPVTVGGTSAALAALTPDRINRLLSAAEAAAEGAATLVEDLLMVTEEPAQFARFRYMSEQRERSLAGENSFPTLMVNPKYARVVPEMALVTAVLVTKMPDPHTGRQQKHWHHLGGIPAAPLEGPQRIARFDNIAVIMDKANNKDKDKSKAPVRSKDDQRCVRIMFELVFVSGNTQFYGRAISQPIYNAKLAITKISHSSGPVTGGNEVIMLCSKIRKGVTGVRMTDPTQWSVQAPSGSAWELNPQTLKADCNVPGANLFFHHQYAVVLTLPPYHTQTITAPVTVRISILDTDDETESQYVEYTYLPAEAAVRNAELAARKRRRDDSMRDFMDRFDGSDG

GST-Dm-Relish = target: T4, GST-Dm-Relish (Drosophila melanogaster, UniProt Q94527 99-473)
T4 sequence: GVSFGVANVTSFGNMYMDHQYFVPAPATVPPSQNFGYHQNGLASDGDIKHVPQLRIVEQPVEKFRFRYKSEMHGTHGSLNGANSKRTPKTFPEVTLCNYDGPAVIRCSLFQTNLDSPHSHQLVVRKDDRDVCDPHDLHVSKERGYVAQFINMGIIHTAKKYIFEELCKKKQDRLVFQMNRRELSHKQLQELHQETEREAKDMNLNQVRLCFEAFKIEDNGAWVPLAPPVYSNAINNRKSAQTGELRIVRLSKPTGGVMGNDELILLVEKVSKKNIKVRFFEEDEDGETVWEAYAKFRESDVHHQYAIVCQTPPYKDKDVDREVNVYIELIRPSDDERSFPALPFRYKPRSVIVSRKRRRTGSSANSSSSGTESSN

GST-Aq-NF-kB = target: T5, GST-Aq-NF-kB (Amphimedon queenslandica, UniProt A9Y5G7 2-389)
T5 sequence: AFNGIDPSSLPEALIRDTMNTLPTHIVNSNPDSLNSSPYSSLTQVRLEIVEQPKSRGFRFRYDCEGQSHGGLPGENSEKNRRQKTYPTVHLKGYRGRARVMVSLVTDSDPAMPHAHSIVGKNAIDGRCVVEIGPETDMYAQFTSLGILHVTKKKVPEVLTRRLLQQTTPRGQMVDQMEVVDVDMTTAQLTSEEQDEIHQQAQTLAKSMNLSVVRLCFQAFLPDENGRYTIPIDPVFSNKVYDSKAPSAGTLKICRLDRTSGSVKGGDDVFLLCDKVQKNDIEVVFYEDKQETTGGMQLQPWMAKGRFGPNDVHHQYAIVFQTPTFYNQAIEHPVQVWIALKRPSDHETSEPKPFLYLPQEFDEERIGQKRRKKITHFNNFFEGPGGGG

GST-Hu-p50 = GST-Hu-p50 (Homo sapiens, UniProt P19838 7-356)
GST-Hu-p50, sequence (P19838 7-356): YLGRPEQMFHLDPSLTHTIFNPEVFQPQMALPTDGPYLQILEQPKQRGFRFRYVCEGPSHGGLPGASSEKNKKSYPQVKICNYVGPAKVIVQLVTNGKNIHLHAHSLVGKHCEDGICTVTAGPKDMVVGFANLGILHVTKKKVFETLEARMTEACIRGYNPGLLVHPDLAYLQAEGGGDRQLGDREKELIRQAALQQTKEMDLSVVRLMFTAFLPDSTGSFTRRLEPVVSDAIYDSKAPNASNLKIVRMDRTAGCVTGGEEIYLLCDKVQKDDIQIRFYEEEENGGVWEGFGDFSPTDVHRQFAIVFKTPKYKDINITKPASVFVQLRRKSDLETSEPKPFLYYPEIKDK

Row | Sequence | binding signal (GST-Ap-NF-kB RHD) | binding signal [1] | binding signal (GST-Co-NF-kB) | binding signal (GST-Dm-Relish) | binding signal (GST-Aq-NF-kB) | binding signal (GST-Hu-p50)
1 | CCGATTAACATCAGGGGGGAACATGATGTTAATCGGGTCTTGATTCGCTTGACGCTGCTG | 6.4 z-score | 4.35 z-score | 9.73 z-score | 4.25 z-score | 5.22 z-score | 5.4 z-score
2 | CCGATTAACATCAGGATATCCCCTGATGTTAATCGGGTCTTGATTCGCTTGACGCTGCTG | 8.1 z-score | 7.01 z-score | 3.66 z-score | 7.25 z-score | 7.17 z-score | 5.46 z-score
3 | CCGATTAACATCAGGGGGAGGGATGATGTTAATCGGGTCTTGATTCGCTTGACGCTGCTG | 4.44 z-score | 4.45 z-score | 5.87 z-score | 3.28 z-score | 4.21 z-score | 4.01 z-score
4 | CCGATTAACATCAAACAGTCCCCTGATGTTAATCGGGTCTTGATTCGCTTGACGCTGCTG | 5.58 z-score | 5.6 z-score | 2.54 z-score | 3.49 z-score | 5.66 z-score | 4.54 z-score
5 | CCGATTAACATCAAGGAGTCCCCTGATGTTAATCGGGTCTTGATTCGCTTGACGCTGCTG | 7.69 z-score | 5.61 z-score | 3.12 z-score | 8.59 z-score | 5.54 z-score | 5.86 z-score
6 | CCGATTAACATCAAGGGGGATACTGATGTTAATCGGGTCTTGATTCGCTTGACGCTGCTG | 6.74 z-score | 4.59 z-score | 4.72 z-score | 3.41 z-score | 4.99 z-score | 5.48 z-score
7 | CCGATTAACATCAAAATTCCCGTTGATGTTAATCGGGTCTTGATTCGCTTGACGCTGCTG | 3.98 z-score | 6.87 z-score | 4.03 z-score | 5.57 z-score | 6.15 z-score | 5.26 z-score
8 | CCGATTAACATCAGAACCCCCCCTGATGTTAATCGGGTCTTGATTCGCTTGACGCTGCTG | 7.14 z-score | 4.85 z-score | 4.1 z-score | 7.49 z-score | 5.36 z-score | 5.28 z-score
9 | CCGATTAACATCAGGGCACCCCCTGATGTTAATCGGGTCTTGATTCGCTTGACGCTGCTG | 6.14 z-score | 4.52 z-score | 2.4 z-score | 8.28 z-score | 7.23 z-score | 4.75 z-score
10 | CCGATTAACATCAAAAAGCCCCGTGATGTTAATCGGGTCTTGATTCGCTTGACGCTGCTG | 6.52 z-score | 8.2 z-score | 1.43 z-score | 8.47 z-score | 7.21 z-score | 6.06 z-score
11 | CCGATTAACATCAACTATCCCCCTGATGTTAATCGGGTCTTGATTCGCTTGACGCTGCTG | 5.83 z-score | 4.03 z-score | 6.08 z-score | 2.98 z-score | 4.04 z-score | 4.09 z-score
